This is part of a sample that, as a whole, favours compounds with a hit. Of some 83,000 tested, about 20% had one in any assay.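 Note: values are percent growth. 100 is the growth of untreated cells, values between 100 and 0 indicate rising inhibition; between -100 and 0 indicates cell death.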 Active and inactive are the calls of the source. Rule for the calls: active = growth percent below 10; inactive = the rest.
Assays:
Assay in all cases: NCI-60 one-dose screen, 48 h (100 = growth as untreated, 0 = no growth, -100 = all killed)
Settings in all cases: 10 µM unless noted
NCI-H23 lung = test system: NCI-H23 lung
NCI-H226 lung = test system: NCI-H226 lung
NCI-H322M lung = test system: NCI-H322M lung
HOP-62 NSCLC = test system: HOP-62 NSCLC
NCI-H460 lung = test system: NCI-H460 lung
HOP-92 NSCLC = test system: HOP-92 NSCLC
NCI-H522 lung = test system: NCI-H522 lung
A549/ATCC NSCLC = test system: A549/ATCC NSCLC
786-0 renal = test system: 786-0 renal
COLO 205 colon = test system: COLO 205 colon
DU-145 prostate = test system: DU-145 prostate
K-562 leukemia = test system: K-562 leukemia
MALME-3M melanoma = test system: MALME-3M melanoma
MDA-MB-231 breast = test system: MDA-MB-231 breast
RXF 393 renal = test system: RXF 393 renal
SF-268 CNS = test system: SF-268 CNS
SF-295 CNS = test system: SF-295 CNS
SF-539 CNS = test system: SF-539 CNS
UACC-257 melanoma = test system: UACC-257 melanoma
M14 melanoma = test system: M14 melanoma

Measured: growth

CN(C)c1ccc(-c2c(C#N)c(N)n3nc(N)c(C#N)c3c2C#N)cc1
inactive: NCI-H23 lung 96.9% | NCI-H226 lung 86% | NCI-H322M lung 82% | HOP-62 NSCLC 57.8% | NCI-H460 lung 70.1% | HOP-92 NSCLC 60.1% | NCI-H522 lung 82.7% | A549/ATCC NSCLC 73.6% | 786-0 renal 93.1% | COLO 205 colon 75.4% | DU-145 prostate 67.1% | K-562 leukemia 109% | MALME-3M melanoma 116% | MDA-MB-231 breast 43.2% | RXF 393 renal 65.5% | SF-268 CNS 77% | SF-295 CNS 104% | SF-539 CNS 78.2% | UACC-257 melanoma 113% | M14 melanoma 69.1%

CCCCCCNC(=O)Oc1ccc(/C(=C(/CC)Cc2ccccc2)c2ccc(OCCN(CC)CC)cc2)cc1
inactive: NCI-H23 lung 88% | NCI-H226 lung 89.3% | NCI-H322M lung 87.5% | HOP-62 NSCLC 88.8% | HOP-92 NSCLC 42.3% | NCI-H522 lung 74.5% | A549/ATCC NSCLC 56.2% | 786-0 renal 63.7% | DU-145 prostate 80.8% | MALME-3M melanoma 17.4% | MDA-MB-231 breast 67.5% | RXF 393 renal 60.2% | SF-268 CNS 76.5% | SF-295 CNS 102% | SF-539 CNS 86.1% | UACC-257 melanoma 86% | M14 melanoma 39.4%
active: NCI-H460 lung -41.3% | COLO 205 colon -48.6% | K-562 leukemia -11.6%

O=C1C(=O)c2c(nc3ncccn23)-c2ccccc21
active: NCI-H23 lung -49.4% | NCI-H226 lung -83.2% | NCI-H322M lung -96.7% | HOP-62 NSCLC -90.4% | NCI-H460 lung -49.3% | HOP-92 NSCLC -84.1% | NCI-H522 lung -60.7% | A549/ATCC NSCLC -35.6% | 786-0 renal -94.9% | COLO 205 colon -70.7% | DU-145 prostate -96.8% | K-562 leukemia -43.5% | MALME-3M melanoma -96.9% | MDA-MB-231 breast -55.3% | RXF 393 renal -97.2% | SF-268 CNS -70.8% | SF-295 CNS -97.8% | SF-539 CNS -98.3% | UACC-257 melanoma -95.4% | M14 melanoma -87%

c1ccc(-c2nn(-c3ccccc3)[n+](-c3ccccc3-c3ccccc3)n2)cc1
active: NCI-H23 lung 5.14% | NCI-H460 lung 5.11% | HOP-92 NSCLC -24.4% | NCI-H522 lung -7.02% | COLO 205 colon -34.5% | K-562 leukemia 5.29% | MALME-3M melanoma -31.7% | SF-295 CNS 3.4% | UACC-257 melanoma 9.82%
inactive: NCI-H226 lung 28.1% | NCI-H322M lung 40.6% | HOP-62 NSCLC 32.6% | A549/ATCC NSCLC 17.3% | 786-0 renal 30.8% | DU-145 prostate 22.8% | MDA-MB-231 breast 35.5% | RXF 393 renal 10.1% | SF-268 CNS 22% | SF-539 CNS 22.9% | M14 melanoma 23.2%

CC(=O)c1c(-c2ccc(OC(F)(F)F)cc2)nc2ccccn12
inactive: NCI-H23 lung 95.4% | NCI-H226 lung 91% | NCI-H322M lung 90.4% | HOP-62 NSCLC 88.9% | NCI-H460 lung 103% | HOP-92 NSCLC 91% | NCI-H522 lung 51.5% | A549/ATCC NSCLC 62.8% | 786-0 renal 99% | COLO 205 colon 95.8% | DU-145 prostate 101% | K-562 leukemia 113% | MALME-3M melanoma 88.9% | MDA-MB-231 breast 94% | RXF 393 renal 108% | SF-268 CNS 94.3% | SF-295 CNS 90.2% | SF-539 CNS 92.3% | UACC-257 melanoma 81.8% | M14 melanoma 89.8%

COc1ccc(CC(C)=C(c2ccc(OCCN(C)C)cc2)c2ccc(OCCN(C)C)cc2)cc1
active: K-562 leukemia -28.1% | M14 melanoma -39.7%
inactive: NCI-H23 lung 89.3% | NCI-H226 lung 88.9% | NCI-H322M lung 85.8% | HOP-62 NSCLC 82.6% | NCI-H460 lung 79.6% | HOP-92 NSCLC 37.1% | NCI-H522 lung 79.5% | A549/ATCC NSCLC 77.1% | 786-0 renal 68.1% | COLO 205 colon 67.3% | DU-145 prostate 83.1% | MALME-3M melanoma 96% | MDA-MB-231 breast 39% | RXF 393 renal 74.2% | SF-268 CNS 82.7% | SF-295 CNS 67.3% | SF-539 CNS 81.7% | UACC-257 melanoma 92.7%

Cc1cn(-c2cc(C(=O)Nc3cccc(C#Cc4cccc5[nH]nc(N)c45)c3)cc(C(F)(F)F)c2)cn1
inactive: NCI-H23 lung 44.1% | NCI-H226 lung 33.1% | NCI-H322M lung 68.4% | HOP-62 NSCLC 45.1% | NCI-H460 lung 40.6% | HOP-92 NSCLC 26.4% | NCI-H522 lung 51.7% | A549/ATCC NSCLC 63.2% | 786-0 renal 66.7% | COLO 205 colon 13.8% | DU-145 prostate 72.5% | MDA-MB-231 breast 29.8% | SF-268 CNS 58.6% | SF-295 CNS 67.2% | SF-539 CNS 25.3% | UACC-257 melanoma 18.1% | M14 melanoma 11.5%
active: K-562 leukemia 5.16% | MALME-3M melanoma -12% | RXF 393 renal 1.89%

Reference: PubChem BioAssay (NCI)
